Measured potencies and affinities stand elsewhere. The source made the active and inactive calls. No rule for the calls is given here.
Target: Acyl-homoserine lactone acylase PvdQ (Pseudomonas aeruginosa (strain ATCC 15692 / DSM 22644 / CIP 104116 / JCM 14847 / LMG 12228 / 1C / PRS 101 / PAO1)) (UniProt Q9I194)
Experiment: PvdQ acylase enzyme activity blockers – biochemical, fluorescence, plate reader and imaging, cherry-picks, dose response (AID 493231);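 also: more negative values mean stronger inhibition of the acylase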
Conditions: purified PvdQ acylase, fluorogenic substrate; series mostly up to 10 µM

Chain of Acyl-homoserine lactone acylase PvdQ (Pseudomonas aeruginosa (strain ATCC 15692 / DSM 22644 / CIP 104116 / JCM 14847 / LMG 12228 / 1C / PRS 101 / PAO1)) (Q9I194 whole entry, looked up): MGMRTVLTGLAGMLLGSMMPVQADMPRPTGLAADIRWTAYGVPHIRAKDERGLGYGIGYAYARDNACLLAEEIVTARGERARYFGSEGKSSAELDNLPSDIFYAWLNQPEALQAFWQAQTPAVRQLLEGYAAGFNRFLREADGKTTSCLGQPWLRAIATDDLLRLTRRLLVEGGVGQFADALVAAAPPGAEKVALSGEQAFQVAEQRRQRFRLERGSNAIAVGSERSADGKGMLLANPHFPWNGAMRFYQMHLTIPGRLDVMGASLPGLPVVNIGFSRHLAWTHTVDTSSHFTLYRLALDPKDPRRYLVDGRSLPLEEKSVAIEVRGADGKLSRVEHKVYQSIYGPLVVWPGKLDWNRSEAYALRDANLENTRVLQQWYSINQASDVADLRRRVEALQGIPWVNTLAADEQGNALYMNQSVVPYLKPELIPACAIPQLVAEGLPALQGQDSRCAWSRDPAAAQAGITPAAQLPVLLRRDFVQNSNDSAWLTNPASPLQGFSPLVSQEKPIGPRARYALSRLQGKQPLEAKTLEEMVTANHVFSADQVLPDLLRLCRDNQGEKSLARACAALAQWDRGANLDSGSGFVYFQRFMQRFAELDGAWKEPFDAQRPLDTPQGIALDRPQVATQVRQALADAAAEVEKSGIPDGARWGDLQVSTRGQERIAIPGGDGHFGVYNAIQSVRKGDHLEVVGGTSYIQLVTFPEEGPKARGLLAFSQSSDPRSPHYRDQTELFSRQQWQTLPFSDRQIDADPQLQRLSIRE

Compound: CC(=O)c1ccc(NC(=S)N2CCCC(CO)C2)cc1 (stereo unspecified)
- outcome: inactive

Compound: Cc1ccc(C(=O)/C=C/Nc2cccc([N+](=O)[O-])c2)o1
- outcome: inactive

Compound: NC(=O)COC(=O)c1ccc(-c2ccccc2)cc1
- outcome: inactive

Compound: CCOC(=O)c1ccc(N2CCN(c3ccccc3F)CC2)c(NC(=O)Nc2cccc(OC)c2)c1
- outcome: inactive

Compound: O=C(Nc1cccc(NC(=O)c2sc3ccccc3c2Cl)c1)c1ccco1
- outcome: inactive

Compound: Cc1ccc2nc(-c3ccc(O)cc3)oc2c1
- outcome: inactive

Compound: NS(=O)(=O)c1ccc(N2CCOCC2)c(C(=O)NCc2cccs2)c1
- outcome: inactive

Compound: COCCCNC(=O)CC1C[C@H](C(=O)N2CCCCC2)[C@@]2(CCc3ccccc3)c3[nH]c4ccc(OC)cc4c3CCN2C1=O (stereo partly specified)
- outcome: inactive

Compound: COc1ccc(CC(=O)NNC(=S)NCC2CC2)cc1OC
- outcome: inactive

Compound: Cc1ccc(-n2c(C)cn(C(=O)c3ccccc3)c2=S)cc1
- outcome: inactive

Compound: CC(Sc1nnc(-c2ccccc2F)n1C)C(=O)NC1CCCCC1 (stereo unspecified)
- outcome: inactive

Compound: O=C(NCCc1ccc2c(c1)OCCO2)c1ccccc1F
- outcome: inactive

Compound: CC1CCCCC1NS(=O)(=O)c1ccc(S(=O)(=O)N2CCCC2)cc1 (stereo unspecified)
- outcome: inactive

Compound: COc1ccc(Nc2nnc(-c3ccc(C)cc3)c3ccccc23)cc1C(=O)N1CCCCC1
- outcome: inactive

Compound: O=C1CCC(=O)N1CCSC(=S)N1CCSCC1
- outcome: inactive

Compound: CCOC(=O)C(Oc1ccc(=O)[nH]n1)C(C)=O (stereo unspecified)
- outcome: inactive

Compound: O=C1N(c2ccccc2)C[C@@H]2C[C@@H](c3cc4ccccc4o3)N3CCC[C@@]123
- outcome: inactive

Compound: CCn1c(Cc2ccccc2)nnc1SCC(=O)Nc1ccccc1
- outcome: inactive

Compound: CCn1c(SCC(=O)N/N=C/c2ccc(C)o2)nnc1-c1ccc(C(C)(C)C)cc1
- outcome: inactive

Compound: O=[N+]([O-])c1nn(-c2ccc(Cl)cc2)n(O)c1=NCc1ccccc1
- outcome: inactive

Compound: COc1cc2nc(CN3CCN(S(=O)(=O)c4c(F)cccc4F)CC3)[nH]c(=O)c2cc1OC
- outcome: inactive

Compound: CC(=O)N/C(=N/c1nc(C)cc(C)n1)Nc1ccc(C)cc1C
- outcome: inactive

Compound: CS(=O)(=O)c1ccc2sc(NC(=O)c3cc4ccccc4o3)nc2c1
- outcome: inactive

Compound: CC1CC(Nc2ccccc2)c2ccccc2N1C(=O)c1ccco1 (stereo unspecified)
- outcome: inactive

Compound: Cc1ccccc1NC(=O)Cn1nc(-c2ccccc2)nc1-c1ccccc1
- outcome: inactive

Compound: O=c1[nH]c(C2CCN(S(=O)(=O)c3ccc(C(F)(F)F)cc3)CC2)nc2c1nnn2Cc1ccc(F)cc1
- outcome: inactive

Compound: O=C(Cc1cccc(NC(=O)C2CCN(C(=O)C3CCCCC3)CC2)c1)Nc1cccc(C(=O)N2CCCCC2)c1
- outcome: inactive

Compound: CC1(OC(=O)CCc2ccccc2)C(=O)C=C2C=C(c3ccc(C#N)cc3)N(Cc3ccccc3)C=C2C1=O (stereo unspecified)
- outcome: inactive

Compound: OC(CN1CCOCC1)Cn1c(-c2cccc(Cl)c2)nc2ccccc21 (stereo unspecified)
- outcome: inactive

Compound: Cc1cc(C(=O)OCC(=O)Nc2cc(C)on2)c2ccccc2n1
- outcome: inactive

Compound: CCOC(=O)c1ccc(Nc2ncccc2[N+](=O)[O-])cc1
- outcome: inactive

Compound: N#C/C(C(=S)Nc1ccccc1)=C1/NN=C(N2CCOCC2)N1c1ccccc1
- outcome: inactive

Compound: O=C(/C=C/c1ccc(Cl)c([N+](=O)[O-])c1)c1ccc(O)cc1
- outcome: inactive

Compound: Cc1cc(C)nc(NS(=O)(=O)c2ccc(NC(=O)c3ccc(N4C(=O)CCC4=O)cc3)cc2)n1
- outcome: inactive

Compound: Cc1ccccc1OCCSc1nnc(-c2ccncc2)n1C
- outcome: inactive

Compound: O=C1C=C(c2ccccc2)OC(c2ccccc2)O1 (stereo unspecified)
- outcome: inactive
